Measurements from ChEMBL document CHEMBL4513216, “Probing the Open Global Health Chemical Diversity Library for Multistage-Active Starting Points for Next-Generation Antimalarials” (ACS Infect Dis, 2020).
Among all 68,000 compounds or so, about 2,700 (4%) showed an effect of 50% or more. This is one part of a sample in which strong results are shown more often than they occur.

system: Plasmodium berghei; assay: Screen against P. berghei liver stage (PbLuc), transformed with Luciferase, at 2uM; format: functional, HepG2; details: tested at 2 uM

| Compound | INHIBITION |
| --- | --- |
| Cc1cc(C(=O)N2CCN(c3nc4c(C(C)C)cccc4s3)CC2)no1 | 23.65% |
| CSc1cccc(CN(C)C(=O)Nc2nc(C)n(C)n2)c1 | 4.12% |
| Cc1nccn1-c1cccc(N2CCC(OCC3CCCCO3)CC2)n1 (stereo not given) | -16.7% |
| Cc1ccnc(NC(=O)c2ccc(Br)o2)c1 | 62.51% |
| Cc1cc(C2CCC2)nc(N2CCC3(CCCNC3=O)C2)n1 (stereo not given) | 4.74% |
| COCCC1(CO)CCCN(Cc2ccc(C(F)(F)F)nc2)C1 (stereo not given) | 26.66% |
| CCCc1nnc2sc(CC3CN(Cc4ccccc4)CCO3)nn12 (stereo not given) | 51.43% |
| CCCN1CCN(C(=O)Cn2nc(C(F)(F)F)c(Br)c2C2CC2)CC1 | -3.36% |
| CCSCc1cccc(NC(=O)N(C)Cc2ncnn2C)c1 | 72.05% |
| Cc1ccoc1C(=O)N1CC[C@H]2C[C@H](c3nnc(C4CC4)o3)O[C@@H]2C1 | -11.79% |
| COc1ccc(-c2nnc(CNCCn3cccn3)o2)cc1 | -16.99% |
| NC(=O)NC(=O)CCSCc1coc(-c2cccc(Cl)c2)n1 | 16.25% |
| CCN(CCn1cccn1)Cc1nc(-c2ccoc2)oc1C | -16.71% |
| Cc1ncoc1C(=O)N1CCOC(CC2CCCCC2)C1 (stereo not given) | -78.64% |
| O=C(NCC1(O)CCC1)NC(c1cc(F)ccc1F)C1CC1 (stereo not given) | -5.74% |
| CC(C)n1nc(O)c2c1NC(=O)CSC2c1cnn(C)c1 (stereo not given) | 6.9% |
| CCOCC1CCN(C(=O)C(c2ccccc2F)N(C)C)CC1 (stereo not given) | -45.44% |
| CCc1nccc(CN2CCC(CNC(=O)c3occc3C)C2)n1 (stereo not given) | -4.04% |
| Cn1cc(CN2C[C@@H]3COC[C@]3(CNC(=O)c3ccccc3)C2)cn1 | 23.43% |
| c1cncc(COCC2CN(Cc3cccnc3)Cc3ccnn3C2)c1 (stereo not given) | 56.78% |
| NC(=O)C1(CCCc2ccccn2)CCCN(CCO)C1 (stereo not given) | -17.3% |
| CN1C(=O)C2(CCNCC2)c2cc(F)ccc21 | 37.75% |
| COC(=O)[C@@H]1Cc2ncn(C(C)C)c2CN1S(=O)(=O)Cc1ccccc1 | 39.18% |
| CCc1nnc(Nc2cccc(C3CCN(C)CC3)n2)s1 | 7.64% |
| CCc1ccc(S(=O)(=O)Nc2ccncc2)s1 | -13.03% |
| CSCc1nc(CCNC(=O)C(N)c2c(C)n[nH]c2C)cs1 (stereo not given) | -4.29% |
| CCNC(=O)[C@@H]1C[C@H](N)CN1C(=O)c1c[nH]c2ccccc12 | 22.16% |
| Cn1cccc1C(=O)N1CCc2ncnc(C3CC3)c2CC1 | 11.72% |
| Cc1cc(C)n(Cc2cc(C(=O)N3CCCC3c3ccccn3)n[nH]2)n1 (stereo not given) | -15.08% |
| COc1cc(NC(=O)NCc2ccccn2)cc(OC)c1 | 52.08% |
